Screen size: about 300,000 compounds; about 5,200 (1.7%) were called active. Shown is part of a subset that was picked to be rich in actives. A number with no mark means an inactive call.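 The calls were made as follows: active = mean replicate activation of at least 50% with a set share of replicates each reaching 50%; inconclusive = only one of those two conditions met; inactive = mean below 50% and too few replicates reaching it.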

This assay is described as follows: HSF-1 response element luciferase induction – NIH3T3-HGL cells, MG132 stress, luminescence, single point, primary screen (AID 504408).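 Also: 0% = median of the neutral control wells and 100% = twice that signal.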 The note with it: NIH3T3-HGL HSF-1 luciferase reporter, MG132, 8 h; at 9 µM; hits give high values; 100% = twice DMSO control signal.
With `CC1CCC(NC(=O)C2c3ccccc3C(=O)N2Cc2ccc3c(c2)OCO3)CC1` (configuration not stated), the activation is -8.55%.

In the case of `COc1cc2ccccc2cc1C(=O)Nc1nc(C)c(C(C)=O)s1`, the activation is 23.8%. For `O=C1CC(c2ccccc2)CC(O)=C1C=NCCN1CCOCC1` (configuration not stated) the value was -5.8%; for `FC(F)(F)c1ccc2c3n(nc2c1)CCN=C3c1ccc(Cl)cc1`, -14.8%; for `COc1ccccc1NS(=O)(=O)c1ccc(C)c(C(=O)NCC(c2ccco2)N(C)C)c1` (configuration not stated), -1.37%. `N#Cc1c(N)n(CCOC(=O)c2ccc(Cl)cc2)c2nc3ccccc3nc12`: the activation was 26.8%. For `COC(=O)[C@]1(C)N[C@H](c2ccc(-c3ccc(Cl)c(Cl)c3)cc2)[C@@H]2C(=O)N(C)C(=O)[C@@H]21` the value was 23%; for `Cc1ccc(CSCC(=O)N(C)CC(=O)Nc2ccc(C)cc2)cc1`, -77.8%; for `COc1cc(C2C(C(=O)c3cccs3)=C(O)C(=O)N2CCN2CCOCC2)ccc1OCCC(C)C` (configuration not stated), -4.43%.

`CCOc1ccc(S(=O)(=O)NCCSc2ccccc2)cc1`: the activation was 61.2% (active). For `CCN(C(=O)COC(=O)c1sccc1C)c1c(N)n(Cc2ccccc2)c(=O)[nH]c1=O` the value was -3.51%; for `O=C(OCc1nnc(-c2ccccc2)o1)c1cc(=O)[nH]c2ccccc12`, -8.33%. For `CCCn1c(CCNc2nc(-c3ccc(OC)cc3)cs2)nc2ccccc21` the value was 3.73%; for `N#CC1(NC(=O)COC(=O)CSc2ccc(F)cc2)CCCCC1`, 0.517%.

In the case of `Brc1ccccc1C1N=C(c2ccccc2)NO1` (configuration not stated), the activation is 9.38%. For `Cc1ccc2c(=O)cc(C(=O)NCCc3ccc(S(N)(=O)=O)cc3)oc2c1C` the value was 62.8% (active); for `CCc1ccc(NC(=O)c2ccc(Cn3cc([N+](=O)[O-])cn3)cc2)cc1`, -1.45%.

With `Cn1c(CN2CCOCC2)nc2cc(NC(=O)c3ccc(Cl)cc3)ccc21`, the activation is 70% (active).

With `CCOc1ccccc1OCC(=O)Nc1ccccc1C(=O)NC1CC1`, the activation was -12.2%. For `COc1ccc(C2CC(c3cccs3)=NN2c2ccccc2)cc1` (configuration not stated) the value was 67.4% (active). `Cc1ccc(S(=O)(=O)N2CCN(C(=O)c3ccccc3-c3nc4ccccc4s3)CC2)c(C)c1`: the activation was -2.98%. For `COC(=O)c1ccc(COc2ccc(C#N)cc2)o1` the value was 10.5%; for `CC(C)Nc1nnc(SC(C)C(=O)N(C)C2CCCCC2)s1` (configuration not stated), 7.73%; for `Cc1cc(Oc2ccc(Cl)cc2)nc(SCC(=O)c2ccccc2)n1`, 2.82%. As for `O=C(/C=C/c1ccc(OCc2c(F)cccc2Cl)cc1)N1CCOCC1`, the activation is 67.7% (active).

In the case of `CCn1c(SCC(=O)Nc2ccc3c(c2)OCCO3)nnc1C(C)C`, the activation is -3.33%.

As to `CCOc1ccc(N=C2SC(C(=O)O)CC(=O)N2C)cc1` (configuration not stated), the activation is -0.001%.

For the origin of these results see PubChem BioAssay AID504408 (Broad Institute, 2011).
